Source: PubChem
Rows were chosen to be rich in hits. Some 1.3% of all compounds tested hit in one or more screens of this group.
TRPV1 ag: human TRPV1 agonism; TRPV1-expressing cells, Fluo-8 calcium influx, agonist mode; activation, % at 8.33 µM; Q8NER1; AID 540275; 320,000 compounds, 0.19% hits; in the data active = activation above about 80%; inconclusive = between about 30% and that limit; note: 0% is about no effect
Target sequence (Q8NER1 whole entry, looked up): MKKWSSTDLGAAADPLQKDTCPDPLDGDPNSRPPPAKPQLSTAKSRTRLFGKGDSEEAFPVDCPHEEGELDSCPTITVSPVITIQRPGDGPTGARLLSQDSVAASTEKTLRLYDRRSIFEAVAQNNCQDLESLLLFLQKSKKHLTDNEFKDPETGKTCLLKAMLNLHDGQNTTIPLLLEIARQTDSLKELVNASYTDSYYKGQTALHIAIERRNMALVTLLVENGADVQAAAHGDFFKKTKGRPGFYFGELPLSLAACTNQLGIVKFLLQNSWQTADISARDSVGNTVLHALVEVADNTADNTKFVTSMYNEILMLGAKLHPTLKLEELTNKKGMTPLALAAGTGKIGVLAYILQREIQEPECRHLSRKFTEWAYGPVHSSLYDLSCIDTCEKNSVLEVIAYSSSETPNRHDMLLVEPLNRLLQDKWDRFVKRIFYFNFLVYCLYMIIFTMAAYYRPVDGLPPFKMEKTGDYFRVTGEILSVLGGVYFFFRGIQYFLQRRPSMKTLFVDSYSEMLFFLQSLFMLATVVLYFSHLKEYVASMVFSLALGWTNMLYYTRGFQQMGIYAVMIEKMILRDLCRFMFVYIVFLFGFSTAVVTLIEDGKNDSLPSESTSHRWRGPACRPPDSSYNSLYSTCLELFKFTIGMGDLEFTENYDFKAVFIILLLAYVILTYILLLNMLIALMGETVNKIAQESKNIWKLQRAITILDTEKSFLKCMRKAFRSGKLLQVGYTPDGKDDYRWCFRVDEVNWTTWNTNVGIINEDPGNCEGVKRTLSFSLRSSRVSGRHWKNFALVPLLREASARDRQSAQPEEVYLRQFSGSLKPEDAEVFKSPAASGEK
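Fluo-8 calcium influx in TRPV1-expressing cells, kinetic read (ex 480/em 520 nm). Compound added and read 3 min for agonist activity, followed by capsaicin at EC20 final and 2 min further read for enhancement.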
TRPML1 ag: human mucolipin-1 channel agonism. Q9GZU1. TRPML1-expressing cells, Ca2+ dye fluorescence, FDSS. activation, % (concentration not given with the values). 410,000 compounds, 0.12% hits; in the data active = activation above about 50%; inconclusive = mostly about 30% to 49%; note: 0% is about no effect
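In this qHTS format, compounds were pin-transferred onto Ca8-dye-loaded TRPML1-DL cells induced with Tet overnight, and intracellular Ca2+ fluorescence was recorded kinetically for 110 s after a 10 s baseline. A subsequent 4uM final 54-4 (EC80) addition followed by a second 110 s read served as the antagonist phase.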
KCNH2 3.1 inh: KCNH2 3.1 (human) potassium channel inhibition | U2OS KCNH2 3.1, thallium flux FluxOr; hits give low values | activity change, % (tested at about 1.8 µM) | 340,000 compounds, 0.95% hits | AID 720553;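 active = maximum activity change below -70%; inconclusive = maximum activity change from -70% to -50%; inactive = maximum activity change above -50%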;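 note: thallium influx rate constant from kinetic fluorescence after stimulation buffer; % is set by controls: 0 for no effect and ±100 for the full control effect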
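FluxOr-based Tl+ influx in U2OS cells transduced with KCNH2 3.1 virus; rate constants normalized to DMSO controls.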
TRPV1 PAM: potentiators of human vanilloid receptor 1 (TRPV1) | Q8NER1 | TRPV1-expressing cells, Fluo-8 calcium influx, capsaicin EC20 potentiation | potentiation, % at 8.33 µM | 320,000 compounds, 0.02% hits; in the data active = potentiation above about 80%; inconclusive = between about 30% and that limit; note: 0% is about no effect
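TRPV1-expressing cells were cultured overnight at 35.5C and loaded with Fluo-8 calcium dye for 40 to 90 min at room temperature. After a 10 s baseline, compound was added and calcium influx was read kinetically for 3 min (ex 480/em 520 nm).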
TRPML1 blocker: blocks the human TRPML1 channel; Q9GZU1; TRPML1-inducible cells, Ca2+ dye fluorescence, FDSS; hits give low values; inhibition of EC80 agonist-evoked calcium signal; activity change, negative = inhibition, % (concentration not given with the values); 390,000 compounds, 0.02% hits; AID 624415; in the data active = activity change below about -50%; inconclusive = between about -30% and that limit;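 note: stimulus is agonist 54-4 at its EC80 concentration; % is set by controls: 0 for no effect and ±100 for the full control effect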
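Tet-induced TRPML1-DL cells loaded with Ca8 no-wash calcium dye were read kinetically on FDSS. Compound addition was followed by EC80 agonist 54-4 (4 uM final); inhibition was read over 110 s.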
KCNH2 WT inh: inhibitors of human wildtype KCNH2 potassium channel. 340,000 compounds, 0.37% hits. activity change, % at 1.84 µM. Q12809. U2OS, BacMam KCNH2, thallium flux FluxOr; hits give low values;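 active = maximum activity change below -70%; inconclusive = maximum activity change between -70% and -50%; inactive = maximum activity change above -50%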; note: % is set by controls: 0 for no effect and ±100 for the full control effect
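U2OS cells were transduced with wild-type KCNH2 virus (2.03 x 10^8 / mL) for 4 h at room temperature, then cultured overnight at 37 C. Thallium flux was read with FluxOr dye. Rate constants were normalized to DMSO controls.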
* hit, by the source's call; ? = inconclusive; nt = no result shown.

SMILES | TRPV1 ag | TRPML1 ag | KCNH2 3.1 inh | TRPV1 PAM | TRPML1 blocker | KCNH2 WT inh
O=C(Nc1cnccn1)c1ccncc1 | -2 | 0 | -84* | -6 | -4 | 0
CN(C)c1ccc(/C=C/c2cc3ccccc3cn2)cc1 | nt | -1 | nt | nt | nt | nt
Cc1cc(C)c2cc(C#N)c(N3CCCN(S(=O)(=O)c4ccccc4)CC3)nc2c1 | nt | 0 | -70* | nt | -2 | -19
CC1CCN(c2oc(-c3cccs3)nc2S(=O)(=O)c2ccc(Cl)cc2)CC1 | nt | 0 | nt | nt | 9 | nt
Cc1cccc(-n2c(C)nnc2SCC(=O)NC(C)c2ccco2)c1 (configuration not stated) | nt | 1 | nt | nt | nt | nt
COC(=O)c1ccccc1NC(=O)COc1ccccc1C(=O)Nc1ccccc1 | nt | 0 | nt | nt | nt | nt
CCc1ccccc1NC(=O)c1ncoc1-c1ccco1 | nt | 0 | nt | nt | 8 | nt
COC(=O)c1cc(NC(=O)CC2CCCC2)cc(C(=O)OC)c1 | ? | 0 | -73* | -8 | -1 | 0
COc1ccc(NC2CCCN(C(=O)c3ccc(OC)o3)C2)cc1 (configuration not stated) | ? | 0 | 20 | -25 | -4 | 3
CCOC(=O)c1c(-c2ccccc2)oc2ccc(NS(=O)(=O)c3cc(C)c(C)cc3C)cc12 | nt | 0 | nt | nt | 23 | nt
CCn1c(SCC(=O)Nc2ccccc2F)nnc1-c1ccoc1C | 2 | -1 | -118* | 1 | -16 | 0
COC(=O)c1cc(S(=O)(=O)NCc2cccs2)c[nH]1 | -2 | -1 | 3 | 5 | -7 | -244*
CN(C)c1ccc(NC(=O)Cn2cc(S(=O)(=O)Cc3ccccc3Cl)c3ccccc32)cc1 | nt | -1 | nt | nt | -11 | nt
Cn1ccc2c(N3CCCC3)cc3c(c21)C1CCC3C1 (configuration not stated) | nt | 0 | nt | nt | 0 | nt
COc1ccc(N(CC(=O)N2CCc3ccccc3C2)S(=O)(=O)c2ccc(C)cc2)cc1Cl | nt | 1 | nt | nt | -3 | nt
CC(C)n1ncc2c(C(=O)Nc3ccc(S(C)(=O)=O)cc3)cc(C3CC3)nc21 | ? | 2 | -2 | -10 | 3 | -5
CCN(CC)CCn1c(SCC(=O)Nc2ccc3c(c2)CCC3)nc2ccccc2c1=O | 3 | 0 | -87* | 12 | -9 | -9
CCCN1CCN(CCCNC(=O)c2ccc3c(c2)sc2nc(-c4ccc(C)cc4)cn23)CC1 | nt | 1 | nt | nt | 8 | nt
Cc1ccc(CCNC(=O)c2cc(-c3ccncc3)nc3ccccc23)cc1 | 2 | 1 | -112* | 2 | -1 | -10
COc1cc2c(C(=O)N3CCN(C)CC3)c(C)n(-c3ccccc3)c2cc1Br | 28 | -1 | nt | -26 | 0 | -4
O=C(CN1CCN(Cc2ccc(F)cc2)CC1)Nc1nc2ccccc2s1 | 5 | -1 | -74* | 2 | -10 | -16
CCC(Cc1ccccc1)NC(=O)Cn1nc(C)n2c(cc3occc32)c1=O (configuration not stated) | nt | -1 | nt | nt | -12 | nt
O=C(Nc1ccc([N+](=O)[O-])cc1)C(c1ccccc1)c1ccccc1 | nt | 0 | -79* | nt | 3 | 7
Cc1ccc(NC(=O)Cn2c(=O)nc(-c3ccccc3F)c3cc(Cl)ccc32)c(Br)c1 | nt | -1 | nt | nt | 18 | nt
Cc1c(O)ccc2c(CN3CCN(C/C=C/c4ccccc4)CC3)cc(=O)oc12 | 5 | 1 | -97* | -2 | 21 | -75*
CC(C)CC1Nc2ncnc(N3CCCCC3)c2N(Cc2ccc(Br)cc2)C1=O (configuration not stated) | 82* | 1 | -24 | 1 | 13 | -7
CC(=O)Nc1ccc(S(=O)(=O)NCCC(=O)Nc2cccc(Cl)c2)cc1 | 3 | 0 | 10 | -22 | -2 | 3
CC1CCN(C(=O)CCCC(=O)N2CCC(C)CC2)CC1 | 1 | 0 | 20 | -1 | 0 | -71*
COc1ccc(CCN2CCCC(CN(C)Cc3cccc(OC)c3)C2)cc1 (configuration not stated) | -2 | 1 | -74* | -1 | 11 | -25
